The source made the active and inactive calls.
How the values were obtained:
[1] = target: Albumin (Bos taurus) (UniProt P02769); assay: compounds binding labelled BSA control protein – biochemical, small-molecule microarray, Alexa647 label, 635/667 nm fluorescence, artefact control for SMM control protein annotation, profiling panel (AID 1118); conditions: BSA-A647 binding, fluorescence 635 nm, higher = more signal;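 also: score merges 667 nm emission intensity and signal-to-noise per printed compound spot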
Chain of Albumin (Bos taurus) (P02769 whole entry, looked up): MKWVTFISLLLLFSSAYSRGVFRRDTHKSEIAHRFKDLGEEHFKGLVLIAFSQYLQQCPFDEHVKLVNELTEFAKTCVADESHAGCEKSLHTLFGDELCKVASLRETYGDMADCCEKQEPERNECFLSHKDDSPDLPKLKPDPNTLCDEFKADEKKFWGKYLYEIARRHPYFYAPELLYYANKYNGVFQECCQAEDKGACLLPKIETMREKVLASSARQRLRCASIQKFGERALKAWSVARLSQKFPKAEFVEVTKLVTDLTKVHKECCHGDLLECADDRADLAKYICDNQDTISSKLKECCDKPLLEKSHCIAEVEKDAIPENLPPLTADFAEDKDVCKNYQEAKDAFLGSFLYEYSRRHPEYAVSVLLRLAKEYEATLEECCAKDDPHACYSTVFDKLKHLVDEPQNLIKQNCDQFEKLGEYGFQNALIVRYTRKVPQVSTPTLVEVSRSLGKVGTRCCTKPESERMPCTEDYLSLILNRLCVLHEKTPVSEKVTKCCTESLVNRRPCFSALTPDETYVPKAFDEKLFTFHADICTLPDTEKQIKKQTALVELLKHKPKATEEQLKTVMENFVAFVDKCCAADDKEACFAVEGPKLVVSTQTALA

[2] = probe aXIP binding to arrayed compounds – biochemical, NeuroSMM set, 635/667 nm fluorescence, primary screen (AID 1119); conditions: small-molecule microarray, higher = more signal, called active from +8 up or from −8 down;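 also: probe is the protein aXip251-270 applied at 1 µg/mL to compound-printed slides; binding of probe to printed compounds measured as 667 nm fluorescence plus signal to noise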
[3] = probe aNOTCH3 binding on compound microarray – biochemical, small-molecule microarray, 635/667 nm fluorescence, primary screen (AID 1120); conditions: higher = more signal;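 also: probe is a biotin-tagged antibody raised against NOTCH3 rather than NOTCH3 protein; score merges spot fluorescence near 667 nm with spot signal to noise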
[4] = probe aNOTCH2 binding on compound microarray – biochemical, small-molecule microarray, 635/667 nm fluorescence, primary screen (AID 1121); conditions: higher = more signal;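 also: score merges feature fluorescence read at 667 nm with its signal to noise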
[5] = target: Carbonic anhydrase 2 (Homo sapiens) (UniProt P00918); assay: compounds binding carbonic anhydrase 2 – biochemical, small-molecule microarray, Alexa647-labelled CAII, profiling panel (AID 1122); conditions: CAII-A647 binding fluorescence, higher = more signal
[6] = COS7 lysate on small-molecule microarray, probe aHis, 635 nm (AID 1123); conditions: COS7 cell lysate, fluorescence, higher = more signal;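 also: z-score combines 667nm fluorescence intensity with signal-to-noise per printed compound spot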
[7] = probe aLAP1 signal on lysate-treated microarray – cell lysate, small-molecule microarray, COS7 lysate, primary screen (AID 1124); conditions: probe aLAP1, fluorescence, higher = more signal;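 also: lysate comes from COS7 cells expressing LAP1 and is applied at 0.3 µg/mL; score merges spot fluorescence near 667 nm with signal-to-noise over triplicate slides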
[8] = system: Sam68 (KHDRBS1); assay: compounds binding KHDRBS1 protein – biochemical, small-molecule microarray, 635 nm fluorescence, primary screen (AID 1125); conditions: higher = more signal;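 also: score merges 667 nm channel intensity with signal to noise over triplicate slides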
[9] = system: Chordin-like protein 2 (CHRDL2); assay: compounds binding chordin-like 2 – biochemical, small-molecule microarray, 635 nm fluorescence, primary screen (AID 1126); conditions: fluorescence 635 nm, higher = more signal;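 also: printed compound slides probed with Chrdl2 protein at 4 µg/mL for 1 h at 4 C; score merges 667 nm emission intensity with signal to noise over three replicate slides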
[10] = target: Concanavalin-A (Canavalia ensiformis) (UniProt P02866); assay: compounds binding concanavalin A lectin – biochemical, small-molecule microarray, Alexa647 label, 635 nm, artefact control for SMM control protein annotation, primary screen (AID 1127); conditions: ConA-A647 binding fluorescence, higher = more signal;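 also: z combines 667 nm emission intensity with signal-to-noise across three replicate slides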
Chain of Concanavalin-A (Canavalia ensiformis) (P02866 whole entry, looked up): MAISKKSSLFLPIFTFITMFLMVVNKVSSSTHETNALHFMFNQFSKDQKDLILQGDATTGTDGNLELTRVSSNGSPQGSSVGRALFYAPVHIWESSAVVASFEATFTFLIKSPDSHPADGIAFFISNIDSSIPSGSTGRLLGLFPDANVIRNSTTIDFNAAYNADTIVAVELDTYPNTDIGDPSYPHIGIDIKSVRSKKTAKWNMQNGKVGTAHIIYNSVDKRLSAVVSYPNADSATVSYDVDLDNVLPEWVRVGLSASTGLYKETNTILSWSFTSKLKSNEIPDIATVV

[11] = compounds binding Alexa647 anti-His antibody – biochemical, small-molecule microarray, 635 nm fluorescence, artefact control for SMM control protein annotation, primary screen (AID 1128); conditions: higher = more signal;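 also: score merges feature fluorescence with signal-to-noise for each printed compound spot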
[12] = system: Human papillomavirus type 1a E7 protein (residues 1-88); assay: HPV1a E7 small-molecule binders, primary screen, biochemical, small-molecule microarray, residues 1-88, 635 nm (AID 1129); conditions: small-molecule microarray binding, fluorescence 635 nm; higher = more signal
[13] = target: Focal adhesion kinase 1 (Homo sapiens) (UniProt Q05397); assay: PTK2 protein binding on printed compound slides – biochemical, small-molecule microarray, 635/667 nm fluorescence, BSA, DTT, primary screen (AID 1130); conditions: 635 nm fluorescence, higher = more signal;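 also: composite of spot emission at 667 nm and signal to noise over triplicate slides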
Chain of Focal adhesion kinase 1 (Homo sapiens) (Q05397 whole entry, looked up): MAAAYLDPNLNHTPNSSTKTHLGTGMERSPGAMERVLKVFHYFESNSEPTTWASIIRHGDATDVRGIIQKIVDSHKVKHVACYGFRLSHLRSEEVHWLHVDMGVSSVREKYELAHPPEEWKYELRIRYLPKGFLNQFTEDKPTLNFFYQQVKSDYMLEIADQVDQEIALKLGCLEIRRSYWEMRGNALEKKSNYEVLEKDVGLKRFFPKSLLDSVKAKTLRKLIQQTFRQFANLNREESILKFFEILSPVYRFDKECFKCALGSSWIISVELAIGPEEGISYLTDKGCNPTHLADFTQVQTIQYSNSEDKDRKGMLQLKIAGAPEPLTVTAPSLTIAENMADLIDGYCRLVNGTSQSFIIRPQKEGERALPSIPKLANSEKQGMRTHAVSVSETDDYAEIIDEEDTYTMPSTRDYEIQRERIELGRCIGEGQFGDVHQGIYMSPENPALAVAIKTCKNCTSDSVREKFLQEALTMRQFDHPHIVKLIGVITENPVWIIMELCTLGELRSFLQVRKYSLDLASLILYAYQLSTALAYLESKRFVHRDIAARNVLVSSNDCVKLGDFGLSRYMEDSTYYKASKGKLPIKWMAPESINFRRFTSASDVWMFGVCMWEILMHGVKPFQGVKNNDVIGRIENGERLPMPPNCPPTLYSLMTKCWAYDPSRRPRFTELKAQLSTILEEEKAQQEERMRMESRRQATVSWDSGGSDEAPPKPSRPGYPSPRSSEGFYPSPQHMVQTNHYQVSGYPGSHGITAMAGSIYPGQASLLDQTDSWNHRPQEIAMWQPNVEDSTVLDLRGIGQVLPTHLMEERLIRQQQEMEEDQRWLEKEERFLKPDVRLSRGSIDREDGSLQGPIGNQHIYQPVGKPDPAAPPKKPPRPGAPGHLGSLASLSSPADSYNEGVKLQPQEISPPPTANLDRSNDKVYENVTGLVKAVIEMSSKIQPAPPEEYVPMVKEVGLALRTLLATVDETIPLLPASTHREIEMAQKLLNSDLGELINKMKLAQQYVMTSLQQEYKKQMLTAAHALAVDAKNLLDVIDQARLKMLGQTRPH

[14] = system: Fibrinogen (Alexa647-labelled); assay: Alexa647-fibrinogen binding to printed small molecules – biochemical, small-molecule microarray, 635/667 nm fluorescence, artefact control for SMM control-protein annotation, profiling panel (AID 1131); conditions: fibrinogen-A647 binding fluorescence, higher = more signal;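 also: z-score merges 667 nm fluorescence with per-spot signal-to-noise over triplicate slides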
[15] = target: Follistatin (Homo sapiens) (UniProt P19883); assay: FST protein binding to printed compounds – biochemical, small-molecule microarray, 635/667 nm fluorescence, primary screen (AID 1132); conditions: 635 nm fluorescence, higher = more signal
Chain of Follistatin (Homo sapiens) (P19883 whole entry, looked up): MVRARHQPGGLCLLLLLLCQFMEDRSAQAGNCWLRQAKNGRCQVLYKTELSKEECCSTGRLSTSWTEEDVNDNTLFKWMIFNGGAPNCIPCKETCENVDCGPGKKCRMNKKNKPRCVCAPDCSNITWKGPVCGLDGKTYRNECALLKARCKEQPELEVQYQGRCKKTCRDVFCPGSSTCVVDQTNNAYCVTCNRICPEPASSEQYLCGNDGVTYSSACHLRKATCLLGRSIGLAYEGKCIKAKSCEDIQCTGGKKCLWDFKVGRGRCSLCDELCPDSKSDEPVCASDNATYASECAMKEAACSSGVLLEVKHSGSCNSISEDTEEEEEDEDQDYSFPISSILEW

[16] = target: Fibroblast growth factor 2 (Homo sapiens) (UniProt P09038); assay: basic fibroblast growth factor binding to printed compounds – biochemical, small-molecule microarray, 635/667 nm fluorescence, primary screen (AID 1133); conditions: FGF2, fluorescence 635/667, higher = more signal
Chain of Fibroblast growth factor 2 (Homo sapiens) (P09038 whole entry, looked up): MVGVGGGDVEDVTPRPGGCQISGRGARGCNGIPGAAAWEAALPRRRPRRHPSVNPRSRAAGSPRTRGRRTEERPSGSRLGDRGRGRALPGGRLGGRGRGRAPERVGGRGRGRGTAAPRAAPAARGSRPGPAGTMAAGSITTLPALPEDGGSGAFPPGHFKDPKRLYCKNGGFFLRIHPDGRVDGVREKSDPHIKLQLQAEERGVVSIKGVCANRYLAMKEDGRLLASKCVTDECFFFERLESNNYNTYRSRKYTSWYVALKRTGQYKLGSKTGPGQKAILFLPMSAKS

[17] = JC-1 mitochondrial potential readout, lung cancer cells – cell-based, A549, JC-1 fluorescence, basal, 24 h, 100 nL, profiling panel (AID 1138); conditions: higher = more signal;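 also: A549 lung adenocarcinoma cells under basal conditions with no added stimulus; test concentration not given here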
[18] = system: Lefty1; assay: Lefty1 protein binding to printed compounds – biochemical, small-molecule microarray, 635/667 nm fluorescence, primary screen (AID 1139); conditions: fluorescence 635/667, higher = more signal
[19] = system: wheat germ agglutinin (Triticum aestivum), Alexa647-labelled; assay: Alexa647-WGA lectin binding to printed small molecules – biochemical, small-molecule microarray, 635/667 nm fluorescence, artefact control for SMM control-protein annotation, profiling panel (AID 1140); conditions: WGA-A647 binding, 635 nm fluorescence, higher = more signal;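 also: score merges 667 nm feature emission with signal to noise over triplicate slides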
[20] = target: Luciferin 4-monooxygenase (Photinus pyralis) (UniProt P08659); assay: inhibition of purified Photinus pyralis luciferase – biochemical, luminescence, purified enzyme, 2006 set, primary screen (AID 1141); conditions: purified firefly luciferase, SteadyGlo luminescence, 30 min; higher = more signal, called active from +8 up or from −8 down;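 also: cell-free assay with purified firefly luciferase at 100 ng per well in PBS; test concentration not given here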
Chain of Luciferin 4-monooxygenase (Photinus pyralis) (P08659 whole entry, looked up): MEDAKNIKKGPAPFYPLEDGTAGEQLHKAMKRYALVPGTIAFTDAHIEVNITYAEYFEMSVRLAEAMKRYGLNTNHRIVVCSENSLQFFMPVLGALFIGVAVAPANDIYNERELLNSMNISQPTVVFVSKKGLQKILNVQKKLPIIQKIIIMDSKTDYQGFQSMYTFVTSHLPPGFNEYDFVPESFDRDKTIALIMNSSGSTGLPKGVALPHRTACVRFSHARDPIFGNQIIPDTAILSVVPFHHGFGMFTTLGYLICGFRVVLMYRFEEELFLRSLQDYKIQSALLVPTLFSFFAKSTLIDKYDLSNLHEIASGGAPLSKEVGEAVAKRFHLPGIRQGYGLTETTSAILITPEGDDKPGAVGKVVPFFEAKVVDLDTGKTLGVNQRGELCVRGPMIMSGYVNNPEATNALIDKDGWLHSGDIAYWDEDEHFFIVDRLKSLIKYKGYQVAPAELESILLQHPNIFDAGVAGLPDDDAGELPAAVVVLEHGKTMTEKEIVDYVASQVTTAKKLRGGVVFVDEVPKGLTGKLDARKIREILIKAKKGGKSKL

Row | Structure (SMILES) | composite z-score [1] | composite Z-score [2] | composite z-score [3] | composite z-score [4] | composite z-score [5] | composite z-score [6] | composite z-score [7] | composite z-score [8] | composite z-score [9] | composite z-score [10] | composite z-score [11] | composite z-score [12] | composite z-score [13] | composite z-score [14] | composite z-score [15] | composite z-score [16] | z-score [17] | composite z-score [18] | composite z-score [19] | z-score [20]
1 | COC(=O)[C@H](C)NC(=O)CCC1CC(OC(=O)NCc2cccc3ccccc23)CC2(CCCC(COC(=O)NCCc3ccccc3OC)O2)O1 (stereo not given in full) | 0.707 | -0.18 (inactive) | 0.0893 | -0.185 | 0.548 | 1.06 | -0.557 | 1.3 | 0.409 | 0.917 | 1.13 | 1.18 | 0.656 | 0.661 | 0.941 | 0.544 | -0.358 | 0.89 | 0.316 | 0.603 (inactive)
2 | CCN1C(=O)[C@H]2[C@@H]3C(=CC[C@H]2C1=O)C(=O)[C@H]1O[C@H]1[C@H]3O | -0.458 | -0.192 (inactive) | -0.0258 | -0.0531 | -0.156 | 0.141 | 0.426 | 0.657 | 1.21 | 0.725 | 1.21 | 0.491 | -0.204 | 0.185 | 1.21 | 1.42 | -0.923 | 1.39 | 0.207 | -0.415 (inactive)
3 | CC[C@@H](c1ccccc1)n1c(=O)n2n(c1=O)[C@H]1[C@H](O)[C@@H]3O[C@@H]3C(=NOCc3ccccc3)[C@H]1CC2 | 0.536 | -0.558 (inactive) | 0.0306 | -0.203 | 0.178 | 0.423 | -0.502 | 0.0843 | 0.283 | 0.966 | 0.274 | 0.0875 | -0.207 | 0.931 | 0.598 | 0.373 | -1.14 | 0.65 | 0.676 | 0.0145 (inactive)
4 | CCOC(=O)[C@H](CC(C)C)NC(=O)CCC1CC(OC(=O)NCCc2ccc(F)cc2)CC2(CCCC(COC(=O)NCc3cccc(C(F)(F)F)c3)O2)O1 (stereo not given in full) | 0.386 | 1.35 (inactive) | -0.0003 | -0.117 | 0.475 | 0.953 | -0.0042 | 1.21 | 0.273 | 0.542 | 0.167 | 1.15 | 0.155 | 0.619 | 0.579 | 0.987 | -0.208 | 0.549 | 0.296 | 0.507 (inactive)
5 | COC(OC)[C@@H](C)[C@H](OC)[C@@H](C)[C@H](OC)c1ccccc1 | -0.355 | 0.273 (inactive) | -0.0647 | -0.15 | -0.552 | -0.729 | -0.266 | -1.16 | 0.473 | -0.18 | -0.504 | 0.104 | -0.043 | -0.353 | 0.144 | 0.142 | 2.15 | 0.253 | -0.0965 | -1.67 (inactive)
6 | C=CC[C@@H]1C=C[C@H](ON=CC[C@@H]2C=C[C@H](OC(C)=O)[C@@H](COC(C)=O)O2)[C@@H](CO)O1 | 0.0919 | -0.0027 (inactive) | 0.164 | 0.0219 | 0.197 | 0.312 | 0.0839 | 1.29 | 0.441 | 0.823 | 1.37 | 0.915 | -0.0825 | 0.991 | 0.538 | 0.945 | -0.0536 | 0.918 | 0.566 | 0.328 (inactive)
7 | C[C@@H]1CC[C@H]2C(=O)O[C@@H](COc3ccc(C(C)(C)C)cc3)CN2[C@H]1c1ccc(Br)cc1 | 0.425 | 0.289 (inactive) | -0.0663 | -0.164 | -0.0795 | 1.39 | 0.21 | 0.292 | 0.329 | 0.721 | -0.0988 | -0.153 | -0.171 | 0.407 | 0.0252 | 0.0914 | 0.784 | 0.135 | 0.0196 | 0.104 (inactive)
8 | COc1cccc([C@H](O)Cn2cc(-c3ccc(CON=C(C)C)cc3)nn2)c1 | 0.212 | -0.511 (inactive) | -0.0647 | 0.127 | -0.0261 | -0.011 | -0.169 | -0.937 | 0.0083 | -2.65 | 0.0043 | -1.15 | -0.351 | -1.01 | -0.46 | -0.153 | -0.442 | -0.324 | -0.3 | 0.278 (inactive)
9 | CCN1C(=O)[C@H]2[C@H]3[C@H](O)[C@H](O)CC(=NO[C@@H](C)c4cc(-c5c(C)cc(C)cc5C)no4)[C@@H]3CC[C@H]2C1=O | 0.581 | -0.0662 (inactive) | 0.051 | -0.0562 | 0.465 | 1.11 | 0.693 | 1.3 | 0.333 | 1.02 | -0.185 | 0.918 | 0.23 | 0.813 | 0.809 | 1.08 | 0.474 | 0.922 | 1.01 | 1.06 (inactive)
10 | CCC1=NOC(CCC2CC(OC(=O)NCc3cccc4c3OCO4)CC3(CCCC(COC(=O)NCCc4ccc(Cl)cc4)O3)O2)C1 (stereo not given) | 0.585 | -0.0197 (inactive) | -0.0647 | -0.0651 | 0.228 | 0.599 | -0.29 | 0.712 | -0.0546 | 0.0985 | 0.696 | 0.459 | -0.123 | 0.663 | 0.0801 | 1.24 | -0.415 | 0.497 | -0.191 | 0.74 (inactive)
11 | O=C(NN=C1C[C@@H](O)[C@@H](O)[C@@H]2[C@@H]3C(=O)N(Cc4ccc5c(c4)OCO5)C(=O)[C@@H]3CC[C@@H]12)OCc1ccccc1 | 0.544 | 0.536 (inactive) | -0.0377 | -0.0817 | -0.141 | -0.357 | 0.0507 | -0.449 | -0.0473 | -0.0653 | 0.921 | 0.0191 | 0.28 | 0.057 | -0.137 | -0.0806 | -0.734 | -0.257 | 0.227 | 1.02 (inactive)
12 | COc1ccc(COC(=O)NN=C2C[C@@H](O)[C@@H](O)[C@@H]3[C@@H]4C(=O)N(C(C)(C)C)C(=O)[C@@H]4CC[C@@H]23)cc1 | 0.584 | 0.526 (inactive) | 0.136 | -0.167 | 0.346 | 0.685 | 0.31 | 1.14 | 0.59 | 0.632 | 0.839 | 0.656 | -0.14 | 0.874 | 0.542 | 0.247 | -0.367 | 0.548 | 0.608 | 0.137 (inactive)
13 | CC(CCC(=O)OC[C@H]1O[C@H](C#Cc2ccccc2)C=C[C@@H]1Oc1ccc(C)cc1)=NO[C@H](C)c1cn([C@@H]2COC[C@H]2O)nn1 | -0.115 | -0.166 (inactive) | -0.0697 | -0.125 | -0.129 | -0.235 | 0.0502 | -0.0882 | 0.308 | -0.785 | 0.254 | -0.0794 | 0.0652 | 0.666 | 0.273 | 0.162 | -0.262 | 0.317 | 0.299 | -2.18 (inactive)
14 | Cc1ccc2[nH]c3nc(CCCn4ccnc4-c4ccccc4)nnc3c2c1 | 0.414 | -0.375 (inactive) | 0.079 | -0.176 | 0.465 | 0.656 | 0.0559 | 1.05 | 0.763 | 1.1 | 0.663 | 1.08 | 0.0863 | 0.826 | 0.757 | 1.19 | 0.524 | 0.802 | 0.676 | 0.36 (inactive)
15 | C[C@H]1CC[C@H]2C(=O)O[C@H](CO)CN2[C@@H]1c1ccc(Br)cc1 | 0.167 | 0.436 (inactive) | 0.0081 | -0.124 | -0.11 | -0.0346 | 0.0438 | 0.424 | 0.229 | -0.453 | -0.15 | 0.015 | 0.638 | 0.0011 | 0.0723 | 0.103 | 0.69 | 0.353 | -0.004 | -0.19 (inactive)
